# Compounds without any hit were thinned out: in the full panel of roughly 79,000, 15% have a hit. Values without a mark were called inactive. Activity calls are given as the source filed them. Cut-off read from the data, not from the text of the source: active = growth inhibition above about 70%; inactive = the rest.
# Tests used:
# [1] = NCI Yeast Anticancer Drug Screen. Data for the rad50 strain (AID 155);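 note: 0% = growth of vehicle-only cultures of the same strain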; conditions: S. cerevisiae rad50 strain growth inhibition, stronger effect = higher value
# Method in brief: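 Cells are treated with compound, grown, and their growth is then scored against vehicle-only cultures of the same repair-deficient yeast strain.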
# [2] = NCI Yeast Anticancer Drug Screen. Data for the mec2-1 strain (AID 157); conditions: S. cerevisiae mec2-1 strain, stronger effect = higher value
# Method in brief: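 Cells of the genetically defined mec2-1 yeast strain are incubated with test compound. Inhibition of growth is calculated against vehicle-treated controls.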
# [3] = NCI Yeast Anticancer Drug Screen. Data for the sgs1 mgt1 strain (AID 161);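 note: 0% = growth of cultures given vehicle only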; conditions: S. cerevisiae sgs1 mgt1 strain, stronger effect = higher value
# Method in brief: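 Mutant yeast exposed to compound; growth scored against vehicle-only wells.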
# [4] = NCI Yeast Anticancer Drug Screen. Data for the cln2 rad14 strain (AID 165);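 note: 0% = growth equal to vehicle treated cultures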; conditions: S. cerevisiae cln2 rad14 strain, stronger effect = higher value
# Method in brief: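 The screen exposed genetically defined yeast (cln2 rad14) to test compounds and scored growth inhibition relative to vehicle-treated controls.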
# [5] = NCI Yeast Anticancer Drug Screen. Data for the bub3 strain (AID 167); conditions: S. cerevisiae bub3 mutant strain, stronger effect = higher value
# Method in brief: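 Part of a panel of yeast mutants defective in DNA damage repair or cell cycle regulation. Each strain is grown with compound, and inhibition is calculated relative to solvent-treated cultures.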
# [6] = NCI Yeast Anticancer Drug Screen. Data for the mlh1 rad18 strain (AID 175); conditions: S. cerevisiae mlh1 rad18 strain growth inhibition, stronger effect = higher value
# Method in brief: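 Compound-treated yeast growth, normalised to vehicle controls. Strain bears defined DNA repair mutations.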
# [7] = at 5.0 µM (retest, dose inferred, filed as 0.5)
# [8] = at 50.0 µM (retest, dose inferred, filed as 5.0)
Structure (SMILES),"growth inhibition [1, 7]","growth inhibition [1, 8]",growth inhibition ([1]; at 50.0 µM),"growth inhibition [2, 7]","growth inhibition [2, 8]",growth inhibition ([2]; at 50.0 µM),"growth inhibition [3, 7]","growth inhibition [3, 8]",growth inhibition ([3]; at 50.0 µM),"growth inhibition [4, 7]","growth inhibition [4, 8]",growth inhibition ([4]; at 50.0 µM),"growth inhibition [5, 7]","growth inhibition [5, 8]",growth inhibition ([5]; at 50.0 µM),"growth inhibition [6, 7]","growth inhibition [6, 8]",growth inhibition ([6]; at 50.0 µM)
CS(=O)(=O)OCCN(CCOS(C)(=O)=O)c1ccc(C=Nc2ccc(-c3csc(-c4ccc(Cl)cc4)n3)cc2)cc1,37%,92% (active),92.5% (active),15%,94% (active),94.4% (active),36%,93% (active),92.3% (active),6%,91% (active),71.2% (active),1%,61%,69.4%,53%,95% (active),95.2% (active)
CCOC(=O)c1c[nH]cc1-c1cn(S(=O)(=O)c2ccccc2)cc1C,38%,12%,29.2%,34%,14%,18.2%,69%,21%,49.6%,38%,15%,43.5%,89% (active),38%,44%,82% (active),28%,49%
O=C1CCSC(=S)N1c1ccccc1C(F)(F)F,7%,99% (active),99.1% (active),4%,99% (active),99.5% (active),9%,99% (active),99.5% (active),7%,98% (active),98.6% (active),0%,99% (active),99.2% (active),1%,99% (active),99.3% (active)
CCOC(=O)C1=C(N)N(S(=O)(=O)c2ccc(C)cc2)CCC(C(=O)OC)=C1,3%,-4%,30.4%,0%,0%,31.9%,5%,-1%,82% (active),5%,-6%,-3.15%,1%,-4%,26.2%,-2%,-3%,56.1%
CCCCCOC(=O)c1ccc(O)cc1,-3%,98% (active),-3.65%,7%,100% (active),36%,2%,99% (active),51.2%,-9%,97% (active),13.1%,32%,99% (active),88.9% (active),3%,99% (active),15.4%
CCCCCNC(=O)c1ccc(Cl)c(Cl)c1,6%,49%,64.8%,5%,45%,28.4%,7%,63%,83.2% (active),16%,41%,33.5%,10%,59%,64.9%,1%,62%,64.6%
COc1cc(C(=O)CBr)c2ccc(Cl)cc2n1,73% (active),97% (active),84.8% (active),90% (active),98% (active),69.2%,94% (active),97% (active),94% (active),59%,97% (active),95.3% (active),87% (active),97% (active),70.3% (active),93% (active),97% (active),91.4% (active)
COc1ccc(C2=CC(=O)C=CC2=O)cc1,19%,91% (active),99% (active),3%,97% (active),99.5% (active),14%,90% (active),98.7% (active),-5%,70% (active),82.2% (active),28%,99% (active),99.5% (active),18%,89% (active),99.2% (active)
O=C(Oc1ccc(Cl)cc1)Oc1ccc(Cl)cc1,-13%,16%,3.55%,-10%,4%,16.7%,0%,25%,14.3%,-2%,36%,16.9%,-1%,-23%,18.3%,6%,12%,17.1%
COc1ccc2[nH]cc(C(=O)O)c2c1,-4%,55%,38%,-5%,65%,2.6%,7%,31%,66.3%,0%,36%,40%,1%,46%,79.8% (active),-30%,84% (active),25%
O=[N+]([O-])/C(=C\c1cccs1)c1ccccc1,90% (active),98% (active),99.2% (active),92% (active),99% (active),99.7% (active),83% (active),99% (active),99.5% (active),75% (active),99% (active),99.1% (active),90% (active),99% (active),99.5% (active),96% (active),99% (active),99.3% (active)
CCOc1ccc2c(c1)n([O-])c1cc(Br)ccc1[n+]2=O,95% (active),93% (active),22.4%,49%,85% (active),86.3% (active),72% (active),95% (active),88.2% (active),35%,90% (active),49%,33%,92% (active),78.6% (active),91% (active),93% (active),85.8% (active)
Nc1nc(=Nc2ccccc2)ss1,-12%,99% (active),84.8% (active),6%,100% (active),71.1% (active),0%,99% (active),86.5% (active),-7%,99% (active),45.4%,-11%,100% (active),57.5%,12%,99% (active),78.7% (active)
c1csc(-c2nccc3c2[nH]c2ccccc23)c1,-18%,92% (active),88% (active),-17%,94% (active),92.8% (active),-29%,95% (active),90.2% (active),-13%,83% (active),91% (active),-42%,97% (active),91.3% (active),-19%,94% (active),86.7% (active)
CC(C)C[P+](c1ccccc1)(c1ccccc1)c1ccccc1,0%,23%,62.6%,-3%,54%,58.9%,-34%,9%,50.6%,-5%,10%,49.5%,-7%,24%,54.2%,12%,45%,73.9% (active)
CCOC(=O)C(NNc1ccccc1)C(c1ccccc1)[P+](c1ccccc1)(c1ccccc1)c1ccccc1 (configuration not stated),78% (active),99% (active),99.5% (active),94% (active),99% (active),99.7% (active),85% (active),99% (active),99.7% (active),59%,99% (active),99.5% (active),91% (active),99% (active),99.4% (active),95% (active),99% (active),99.7% (active)
C1=NC(N(Cc2ccccc2)Cc2ccccc2)N(Cc2ccccc2)N1 (configuration not stated),26%,95% (active),92.4% (active),-1%,95% (active),93.6% (active),14%,94% (active),92.1% (active),-1%,95% (active),89.8% (active),-14%,96% (active),92.2% (active),-19%,96% (active),88.8% (active)
CN(C)NC(=S)C(F)(F)F,-1%,87% (active),95.5% (active),1%,79% (active),56.7%,0%,84% (active),97.8% (active),-4%,85% (active),44%,0%,85% (active),37.6%,-2%,79% (active),77% (active)
CC(=O)OC(OC(C)=O)c1ccc([N+](=O)[O-])o1,-7%,-39%,99.4% (active),-23%,-22%,99% (active),-5%,-10%,99.3% (active),-3%,-23%,99.2% (active),-20%,-87%,99.5% (active),5%,4%,99% (active)
